Results published in PubChem BioAssay AID651739 (Broad Institute, 2012).
About 4,100 (73%) of roughly 5,600 compounds were called active. Inconclusive results (about 4%) are left out. So high a share suggests a set chosen from earlier hits. Not all results are given here. A number with no mark means an inactive call.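 The calls were made as follows: active = mean replicate inhibition above about 95% and at least 55% of replicates individually reaching it (limit read from the data); inconclusive = only one of the two criteria is met; inactive = neither criterion is met.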

Assay: blockers of Trypanosoma cruzi growth in host cells – cell-based, NIH3T3 host, beta-gal parasite, luminescence, cherry-pick, confirmation (AID 651739)
Conditions: T. cruzi beta-gal in NIH3T3, GalScreen luminescence, 90 h; at 8.35 µM; hits give high values

Row | SMILES | inhibition
1 | COc1ccc(C#Cc2cnc3c(c2)C(=O)N([C@@H](C)CO)C[C@H](C)[C@@H](CN(C)C(C)=O)O3)cc1 | 19.7%
2 | COc1ccc(S(=O)(=O)Nc2ccc3c(c2)C(=O)N([C@H](C)CO)C[C@H](C)[C@H](CN(C)Cc2ccc(C(F)(F)F)cc2)O3)cc1 | 106% (active)
3 | C[C@H]1CCCCO[C@H](CN(C)S(=O)(=O)c2ccc(Cl)cc2)[C@@H](C)CN([C@@H](C)CO)C(=O)c2cc(NC(=O)Nc3ccc4c(c3)OCO4)ccc2O1 | 103% (active)
4 | C[C@H](CO)N1C[C@H](C)[C@H](CN(C)Cc2ccc(-c3ccccc3)cc2)Oc2ccc(NC(=O)Nc3ccc(F)cc3)cc2CC1=O | 110% (active)
5 | C[C@@H]1CN([C@H](C)CO)C(=O)Cc2cc(NC(=O)c3ccncc3)ccc2O[C@H]1CN(C)Cc1ccc(-c2ccccc2)cc1 | 109% (active)
6 | C[C@@H]1CN([C@H](C)CO)S(=O)(=O)c2ccc(-c3cccc(C#N)c3)cc2O[C@@H]1CN(C)C(=O)Nc1ccccc1F | 86.6%
7 | C[C@H]1CCCCO[C@@H](CN(C)C(=O)NC2CCCCC2)[C@@H](C)CN([C@@H](C)CO)C(=O)c2cc(NS(=O)(=O)c3ccc(Cl)cc3)ccc2O1 | 103% (active)
8 | C[C@H](CO)N1C[C@H](C)[C@H](CN(C)C(=O)C2CCCCC2)Oc2ncc(C#Cc3cccc(F)c3)cc2C1=O | 102% (active)
9 | Cc1ccc(S(=O)(=O)N(C)C[C@@H]2Oc3c(NC(=O)c4nc5ccccc5s4)cccc3C(=O)N([C@H](C)CO)C[C@@H]2C)cc1 | 95.2% (active)
10 | Cc1ccc(S(=O)(=O)Nc2ccc3c(c2)C(=O)N([C@H](C)CO)C[C@H](C)[C@H](CN(C)C(=O)Nc2ccc(F)cc2)OCCCC[C@H](C)O3)cc1 | 108% (active)
11 | N#C[C@@H]1[C@H](c2ccc(C#Cc3cccc(F)c3)cc2)[C@@H](CO)N1C(=O)C1CCCC1 | 103% (active)
12 | Cc1ccc(-c2ccc([C@H]3[C@H](CO)N4CCCCN(Cc5cncnc5)C[C@@H]34)cc2)cc1 | 102% (active)
13 | CCc1cnc(N2[C@H](C#N)[C@H](c3ccc(C4=CCCC4)cc3)[C@@H]2CO)s1 | 106% (active)
14 | C[C@@H]1CCCCO[C@@H](CN(C)C(=O)Nc2ccc(F)cc2)[C@H](C)CN([C@H](C)CO)C(=O)c2cc(NC(=O)Nc3cccc4ccccc34)ccc2O1 | 114% (active)
15 | Cc1ccc(S(=O)(=O)N2C[C@@H](O)COC[C@@H]3O[C@H](CC(=O)NCc4ccc(Cl)c(Cl)c4)CC[C@H]32)cc1 | 103% (active)
16 | C[C@H]1CN([C@@H](C)CO)S(=O)(=O)c2ccc(C3=CCCC3)cc2O[C@@H]1CN(C)Cc1ccccc1 | 96.5% (active)
17 | C[C@@H]1CN([C@H](C)CO)C(=O)Cc2cc(NC(=O)Cc3ccccc3)ccc2O[C@H]1CN(C)Cc1ccc(Oc2ccccc2)cc1 | 112% (active)
18 | Cc1noc(C)c1S(=O)(=O)Nc1ccc2c(c1)C(=O)N([C@@H](C)CO)C[C@@H](C)[C@H](CN(C)S(=O)(=O)c1ccc(Cl)cc1)OCCCC[C@H](C)O2 | 99.1% (active)
19 | C[C@H](CO)N1C[C@H](C)[C@H](CN(C)S(=O)(=O)c2cccc(F)c2)Oc2ncc(/C=C/c3ccccc3)cc2C1=O | 102% (active)
20 | O=S(=O)(c1ccccc1)N1CC[C@@H]2[C@H]1c1cc(C#Cc3cccc(F)c3)ccc1N[C@@H]2CO | 97.6% (active)

Row | SMILES | inhibition
21 | O=C(C[C@H]1CC[C@@H]2[C@H](COC[C@H](O)CN2Cc2ccc(Oc3ccccc3)cc2)O1)N1CCN(c2ccccc2)CC1 | 101% (active)
22 | CCCN(C)C[C@@H]1Oc2cc(C#Cc3ccc(F)cc3)ccc2S(=O)(=O)N([C@H](C)CO)C[C@H]1C | 108% (active)
23 | C[C@H]1CN([C@@H](C)CO)S(=O)(=O)c2ccc(C#CCN(C)C)cc2O[C@@H]1CN(C)Cc1ccc(F)cc1 | 109% (active)
24 | C[C@H]1CCCCO[C@@H](CN(C)S(=O)(=O)c2cccs2)[C@@H](C)CN([C@@H](C)CO)C(=O)c2cc(NS(=O)(=O)c3ccc(Cl)cc3)ccc2O1 | 101% (active)
25 | C[C@H](O)C#Cc1ccc([C@H]2[C@H]3CN(S(=O)(=O)Cc4ccccc4)CCCCN3[C@H]2CO)cc1 | 72.1%
26 | C[C@H]1CCCCO[C@H](CN(C)Cc2ccc(C(F)(F)F)cc2)[C@@H](C)CN([C@@H](C)CO)C(=O)c2cc(NC(=O)C3CCCCC3)ccc2O1 | 100% (active)
27 | C[C@H](CO)N1C[C@H](C)[C@H](CN(C)S(=O)(=O)c2ccccc2)Oc2ncc(-c3cccc(C(F)(F)F)c3)cc2C1=O | 108% (active)
28 | C[C@H]1CCCCO[C@H](CN(C)Cc2ccccc2)[C@@H](C)CN([C@@H](C)CO)C(=O)c2cc(NC(=O)NC3CCCCC3)ccc2O1 | 111% (active)
29 | C[C@@H]1CN([C@@H](C)CO)S(=O)(=O)c2ccc(/C=C/c3ccccc3)cc2O[C@H]1CN(C)Cc1ccccc1 | 98.5% (active)
30 | CCC(=O)N(C)C[C@@H]1Oc2cc(C#CCN(C)C)ccc2S(=O)(=O)N([C@H](C)CO)C[C@H]1C | 98.5% (active)
31 | CC(=O)NC[C@@H]1[C@@H](c2ccc(-c3ccccc3F)cc2)[C@@H](CO)N1C(=O)C1CC1 | 15.9%
32 | CC(C)CC#Cc1ccc2c(c1)O[C@H](CN(C)Cc1cccnc1)[C@H](C)CN([C@@H](C)CO)S2(=O)=O | 98.7% (active)
33 | CCCC#Cc1ccc([C@H]2[C@H](CO)N3CCCCN(C(=O)c4ccc5c(c4)OCO5)C[C@@H]23)cc1 | 104% (active)
34 | C[C@@H]1CCCCO[C@H](CN(C)S(=O)(=O)c2ccc(Cl)cc2)[C@H](C)CN([C@@H](C)CO)C(=O)c2cc(NS(=O)(=O)c3cccs3)ccc2O1 | 105% (active)
35 | C[C@@H]1CN([C@H](C)CO)S(=O)(=O)c2ccc(C#CC3CCCC3)cc2O[C@@H]1CN(C)C(=O)Cc1ccncc1 | 92.6%
36 | COc1ccccc1C#Cc1ccc([C@H]2[C@H](CO)N3CCCCN(C(=O)C4CCC4)C[C@@H]23)cc1 | 114% (active)
37 | C[C@H](CO)N1C[C@H](C)[C@H](CN(C)S(=O)(=O)c2ccc(F)cc2)OCCCC[C@H](C)Oc2ccc(NS(=O)(=O)c3ccc(Cl)cc3)cc2C1=O | 92.1%
38 | C[C@H]1CN([C@@H](C)CO)C(=O)CCCn2cc(nn2)CO[C@H]1CN(C)C(=O)c1ccccc1 | 103% (active)
39 | CCC(=O)N1CC[C@@H]2[C@@H](CO)N(C)c3ccc(-c4ccc(F)cc4)cc3[C@@H]21 | 102% (active)
40 | CCCN(C)C[C@H]1Oc2cc(C#CC3CCCC3)ccc2S(=O)(=O)N([C@H](C)CO)C[C@@H]1C | 105% (active)

Row | SMILES | inhibition
41 | COc1cccc(S(=O)(=O)N2CCCCN3[C@H](CO)[C@H](c4ccc(C#CC5CC5)cc4)[C@H]3C2)c1 | 105% (active)
42 | Cc1ccc(S(=O)(=O)N(C)C[C@@H]2OCCCC[C@@H](C)Oc3ccc(NS(=O)(=O)c4ccc(F)cc4)cc3C(=O)N([C@H](C)CO)C[C@H]2C)cc1 | 97.7% (active)
43 | C[C@@H]1CN([C@@H](C)CO)C(=O)c2cc(NC(=O)Nc3cccc4ccccc34)ccc2O[C@@H](C)CCCCO[C@H]1CN(C)Cc1ccccc1 | 107% (active)
44 | CNC[C@H]1OCCCC[C@@H](C)Oc2ccc(NS(C)(=O)=O)cc2C(=O)N([C@H](C)CO)C[C@H]1C | -10.3%
45 | CC(C)C#Cc1ccc([C@H]2[C@H](CO)N3CCCCN(C(=O)NC(C)C)C[C@@H]23)cc1 | 103% (active)
46 | C[C@@H]1CN([C@H](C)CO)C(=O)c2cc(/C=C/c3ccccc3)cnc2O[C@@H]1CN(C)Cc1ccncc1 | 86.1%
47 | CCCC#Cc1ccc2c(c1)O[C@@H](CN(C)C(=O)c1ccccc1F)[C@H](C)CN([C@H](C)CO)S2(=O)=O | 105% (active)
48 | O=C(Nc1cc(F)ccc1F)N1CCCCN2[C@H](CO)[C@@H](c3ccc(-c4cncnc4)cc3)[C@H]2C1 | 55.4%
49 | CC(C)CC#Cc1cnc2c(c1)C(=O)N([C@@H](C)CO)C[C@@H](C)[C@H](CN(C)C(=O)Cc1ccncc1)O2 | 76.3%
50 | OC[C@H]1[C@H](c2ccc(-c3cccc(F)c3)cc2)[C@@H]2CN(Cc3cncnc3)CCCCN12 | 82.2%
51 | C[C@@H]1CN([C@H](C)CO)C(=O)c2cc(-c3cncnc3)cnc2O[C@H]1CN(C)C(=O)Nc1ccc2c(c1)OCO2 | -15.5%
52 | C[C@@H]1CN([C@H](C)CO)S(=O)(=O)c2ccc(C#CCC3CCCC3)cc2O[C@H]1CN(C)C(=O)CC1CC1 | 97.4% (active)
53 | CC(C)C#Cc1ccc2c(c1)O[C@H](CN(C)Cc1ccccc1)[C@H](C)CN([C@@H](C)CO)S2(=O)=O | 105% (active)
54 | C[C@H]1CN([C@@H](C)CO)C(=O)c2cc(NC(=O)Nc3ccc4c(c3)OCO4)ccc2O[C@@H]1CN(C)Cc1ccc(Oc2ccccc2)cc1 | 103% (active)
55 | COc1cccc(S(=O)(=O)N2C[C@@H](O)COC[C@@H]3O[C@H](CC(=O)Nc4ccccc4)CC[C@H]32)c1 | 62.3%
56 | CNC[C@H]1OCCCC[C@H](C)Oc2ccc(NC(=O)Nc3c(C)noc3C)cc2C(=O)N([C@H](C)CO)C[C@H]1C | 104% (active)
57 | CC(C)(O)C#Cc1ccc([C@@H]2[C@H](CO)N3CCCCN(C(=O)c4cccc(F)c4)C[C@@H]23)cc1 | 76.7%
58 | O=C(C1CCCC1)N1CCCCN2[C@@H](CO)[C@H](c3ccc(-c4cccc(F)c4)cc3)[C@@H]2C1 | 112% (active)
59 | C[C@H](CO)N1C[C@H](C)[C@H](CN(C)Cc2ccc(C(F)(F)F)cc2)Oc2ccc(NS(=O)(=O)c3ccc(Cl)cc3)cc2C1=O | 106% (active)
